Source: PubChem (National Center for Advancing Translational Sciences (NCATS))
Most compounds without a hit are left out; they make up all but 6.2% or so of the library.
HT1080 IDH1KD tx: qHTS for induction of synthetic lethality in tumor cells producing 2HG: qHTS for the HT-1080-IDH1KD cell line; Potency, µM (series often up to 46.1 µM), usual class: cytotoxic; AID 686971, 2013; HT-1080 IDH1 knockdown viability, ATP luminescence, 48 h; 360,000 tested, 2% active
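Assay cells: HT-1080 with IDH1 knockdown, 750 per well, RPMI/5% FBS. Exposure: 48 h at 37 °C following 2 h pre-incubation. Read: CellTiter-Glo luminescence; fitted concentration-response, curve class assigned.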
S2 tox: Viability Counterscreen for Primary qHTS for Inhibitors of ATXN expression; 400,000 tested, 0.49% active; AID 651635, 2014; Potency, µM (highest dose often 56.7 µM), hits mostly cytotoxic; S2 cells (HEK-293 line with an ATXN2-luciferase reporter) viability, CellTiter-Fluor protease fluorescence, 24 h; further: nearly all actives have a fitted effect of over 40% in size
ATXN2 expr inh: Primary qHTS for Inhibitors of ATXN expression; HEK-293 ATXN2-luciferase reporter, luminescence, 24 h; Potency, µM (doses to about 57 µM), actives largely listed as inhibitors; 360,000 tested, 0.72% active; AID 1745845, 2022; further: nearly all actives have a fitted effect of over 55% in size
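ATXN2-luciferase reporter cells (luciferase flanked by upstream and downstream ATXN2 gene portions) were treated 24 h at 37 °C with compounds at up to 57 uM. SteadyGlo luminescence gave expression; GF-AFC fluorescence gave viability.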
KB-V1 cytotox: qHTS assay for MDR1-selective chemotherapeutics: Primary screen using the drug-selected MDR subline cells KB-V1 | KB-V1 MDR cells viability, CellTiter-Glo, 72 h | Potency, µM (doses to about 46.1 µM), hits mostly cytotoxic | 400,000 tested, 3.4% active | AID 1347076, 2019; further: nearly all actives have a fitted effect of over 60% in size
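qHTS viability screen in drug-selected KB-V1 MDR cells: 72 h compound treatment at 37 degrees C, ATP luminescence end point.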
KB-3-1 cytotox: qHTS assay for MDR1-selective chemotherapeutics: Primary screen using the parental adenocarcinoma cell KB-3-1; Potency, µM (highest dose often 46.1 µM), most hits filed as cytotoxic; KB-3-1 viability, CellTiter-Glo ATP luminescence, 72 h; 400,000 tested, 1.4% active; AID 1347075, 2019; further: nearly all actives have a fitted effect of over 60% in size
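Parental KB-3-1 viability, qHTS format: 72 h compound exposure, 37 °C; CellTiter-Glo; media-only wells and DMSO plates as controls; concentration-effect fits on corrected data.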
HT1080-NT tox: qHTS for induction of synthetic lethality in tumor cells producing 2HG: qHTS for the HT-1080-NT fibrosarcoma cell line; Potency, µM (series often up to 46.1 µM), hits mostly cytotoxic; HT-1080-NT fibrosarcoma viability, CellTiter-Glo ATP luminescence, 48 h; AID 686970, 2013; 360,000 tested, 1.6% active;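 further: NT is the 2HG producing partner of a matched IDH1 knockdown line; nearly all actives have a fitted effect of over 55% in size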
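Luminescent CellTiter-Glo readout after 48 hours of compound exposure at 37 degrees C defined viability of HT-1080-NT cells. Activity was normalized to DMSO wells and cell-free media wells; concentration-response curves were fitted and assigned curve classes.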
Numbers stand for hits; . = inactive; ? = inconclusive; / = not tested or not shown; [ ] = dose if it differs, or a comment. The call rests on the fitted dose curve; in most records, active means well fitted curve in the direction sought with a large enough effect; inconclusive means small, poorly fitted or top-dose-only effect, or another doubt; inactive means no such curve, though single readings can be large; an effect the other way counts as inactive or inconclusive.

SMILES	HT1080 IDH1KD tx	S2 tox	ATXN2 expr inh	KB-V1 cytotox	KB-3-1 cytotox	HT1080-NT tox
COc1cc(CN2CCCC(CO)(Cc3cccc(Cl)c3)C2)cc2c1OCO2 (centres undefined)	16µM	.	.	.	.	?
CCC1=C(CC2NCCc3ccccc32)CC2c3cc(OC)c(OC)cc3CCN2C1 (centres undefined)	6.5µM	?	8.9µM	?	6.5µM	?
CCOCCCn1c(=NC(=O)c2cccnc2)c(C(=O)OCC)cc2c(=O)n3ccccc3nc21	.	.	.	?	?	.
CCc1ccc(N2C=C(C(=O)OC)C(c3ccc(OC)cc3)C(C#N)=C2N)cc1 (centres undefined)	?	/	/	18µM	?	?
N#C/C(=C\c1c[nH]c2ccc(Br)cc12)c1ccccn1	?	.	.	.	.	26µM
Cc1ccccc1NC(=O)N1c2ccccc2CC1C (centres undefined)	.	.	.	.	.	.
O=C(c1csc(Nc2ccccc2Cl)n1)N1CCCC1	.	.	.	20.6µM	.	.
Cc1ccc(CCNc2ncnc(Cl)c2N)cc1	?	.	.	?	?	0.65µM
COc1ccccc1CNS(=O)(=O)c1ccc(N2CCCCS2(=O)=O)cc1	/	.	.	.	.	/
O=C(Nc1ccncc1)c1ccc(-c2ccccc2)cc1	.	?	/	.	23µM	.
Fc1ccc(C2C3=C(Nc4ncnn42)c2ccccc2OC3c2ccncc2)cc1 (centres undefined)	.	.	.	.	.	?
CCn1c(=O)n(CC)c2cc(S(=O)(=O)N3CCC(c4ccccc4)CC3)ccc21	.	.	.	23µM	.	?
CCS(=O)(=O)Nc1cc(C(=O)N2CCC[C@H]2CO)c2c(c1)nc(-c1ccccc1)n2C	/	.	/	/	/	/
COc1cccc(C2(CC(=O)N3CCN(c4ccccn4)CC3)CC(=O)N(C3CCCC3)C2=O)c1 (centres undefined)	/	.	/	/	/	/
CCOC(=O)c1c(NC(=O)c2c(-c3ccccc3)noc2C)sc(C)c1-c1ccccc1	?	.	.	6.5µM	2.1µM	.
CC(=O)CC/C=C(\C)CC/C=C(\C)CC/C=C(\C)CCC=C(C)C	/	.	.	/	/	/
Cc1c(C(=O)OCCOC(C)C)[nH]c2c1C(=O)CC(c1ccco1)C2 (centres undefined)	0.33µM	?	.	0.46µM	0.52µM	0.41µM
Cc1ccc(C)c(NC(=O)c2cc(-c3cc(C)ccc3O)n[nH]2)c1	?	.	.	.	.	33µM
O=C(NCCCN1CCc2ccccc2C1)Nc1ccc(Cl)cc1	?	.	.	14.6µM	.	?
CC(C)(C)C(=O)NCCc1csc2nc(-c3ccc(F)cc3)nn12	/	?	.	.	.	/
COc1ccc(Cl)cc1NC(=O)CCS(=O)(=O)c1cccc2nonc12	/	/	.	.	.	/
Cc1cnc(-n2ncc(C(=O)N(CCO)C(C)C)c2-c2cccs2)nc1-c1ccc(F)cc1	/	.	/	/	/	/
S=C(Nc1ccccc1)N1CCn2cccc2C1c1cccnc1 (centres undefined)	.	.	.	16µM	.	.
N/C(=N\OC(=O)N1CCOCC1)c1ccc(Br)cc1	.	.	/	21µM	.	?
Cc1cccc(C)c1OCC(=O)Nc1ccc2c(c1)OCCO2	.	.	.	?	23.1µM	.
SMILES	HT1080 IDH1KD tx	S2 tox	ATXN2 expr inh	KB-V1 cytotox	KB-3-1 cytotox	HT1080-NT tox
Cc1ccc(C(=O)N/C(=C\c2ccc(-c3cc(Cl)ccc3Cl)o2)C(=O)NCc2cccnc2)cc1	.	.	.	16µM	?	.
Cc1noc(C)c1CCC(=O)Nc1c(C(C)C)cccc1C(C)C	.	?	.	14.6µM	.	.
COc1cc(/C=C2\SC(=Nc3ccc(O)cc3)NC2=O)cc(OC)c1O	?	.	/	.	?	?
O=C(OCc1ccccc1)N1CCC2CC1c1ccc(Cl)cc12 (centres undefined)	.	.	.	.	.	.
CC1(C)NC(=O)N(CC(=O)OCC(=O)Nc2c(Br)cc([N+](=O)[O-])cc2Br)C1=O	.	.	.	.	.	.
COCCCNc1ncnc2sc(C(=O)N3CCOCC3)c(C)c12	/	.	/	/	/	/
O=C(N/N=C/c1ccc(O)c(O)c1O)/C(=C/c1ccc([N+](=O)[O-])cc1)NC(=O)c1ccccc1	14.6µM	?	.	.	.	?
CS(=O)(=O)N1CCN(C(=O)C(Sc2ccccc2)c2ccccc2)CC1 (centres undefined)	.	.	.	.	.	.
O=C(NCC(O)c1ccc([N+](=O)[O-])cc1)Nc1ccccc1 (centres undefined)	.	.	.	.	.	.
CCN(CC)CCCNC(=O)c1oc2ccc(S(=O)(=O)N3CC(C)CC(C)C3)cc2c1C (centres undefined)	25.9µM	.	.	?	.	?
C=CCc1ccc(OCCCN2CCCC(C)C2)c(OC)c1 (centres undefined)	.	.	.	?	.	.
COC(=O)c1cnn(-c2ccc(C(=O)Nc3cc(OC)c(OC)c(OC)c3)cc2)c1N	/	.	.	.	.	/
CC1CN(Cc2cccn2-c2cccnc2)Cc2cc(Cl)ccc2O1 (centres undefined)	/	.	/	/	/	/
COc1ccc(C(NC(=O)C2CCN(CCCOc3ccccc3)CC2)c2ccccn2)cc1 (centres undefined)	.	.	.	.	.	.
CC1(C)CC(=O)C2=C(C1)NC1=C(C(=O)c3ccccc31)C2c1ccccc1 (centres undefined)	.	?	.	16.4µM	?	.
Cc1ccc(NC(=O)CN2C(=O)CCSc3ccccc32)c(C)c1	/	.	.	?	.	/
OC(c1ccccc1)C1CN(Cc2ccccc2)CCC1(O)c1ccccc1 (centres undefined)	.	.	.	23.1µM	.	.
COc1ccc(-c2nn(-c3ccc(F)cc3)c3c2cnc2cc4c(cc23)OCO4)cc1	/	.	.	.	.	/
Cc1ccc2nc(SCC(=O)N3CCC4(CC3)CC4C(=O)Nc3ccc(F)c(F)c3)[nH]c2c1 (centres undefined)	/	.	/	/	/	/
Cc1ccc(C)c2[nH]c(=O)c(CN(CC3CCCO3)C(=O)NC3CCCCC3)cc12 (centres undefined)	.	.	.	14.6µM	.	?
O=C(NC(=S)Nc1ccc(Br)cc1)C1CCC1	.	.	.	.	.	.
CNC(=S)N=Nc1c(O)[nH]c2ccc(C(C)C)cc12	.	.	.	21µM	?	.
COc1ccc(C(=O)N/N=C/c2ccc(OC(=O)c3ccccc3)cc2)cc1	.	.	.	.	.	.
